KKLEB tox – cytotoxicity in KKLEB CF airway cells, primary screen, cytotoxicity control for CF NF-kB inhibitor project, cell-based, uHTS, fluorescence assay plates | hit rate 0.36% among 360,000 | activity change (cytotoxicity), % at 5 µM | KKLEB CF airway cells viability, ATPlite luminescence, overnight; stronger effect = lower value; cells stimulated with P. aeruginosa culture filtrate;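 active means corrected activity change at or below -50% at 5 µM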
MITF TRPM1 inh – inhibitors of MITF-dependent TRPM1 promoter reporter, primary screen, cell-based, SK-MEL-5, single point, luciferase | hit rate 0.83% among 330,000 | inhibition, % at 12.5 µM | SK-MEL-5 TRPM1 promoter luciferase, 24 h;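 active means mean inhibition across replicates of 60% or more, whatever share of single replicates reaches that level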
Peg3 prom inh – Peg3 promoter-driven luciferase inhibitors, primary screen, cell-based, HeLa, luciferase luminescence | HeLa PEG-Prom luciferase reporter, overnight | hit rate 1.7% among 360,000 | AID 588405, 2011 | inhibition, % at 20 µM;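 active means inhibition of at least 50% at 20 µM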
CF NFkB inh – inhibitors of PAF-induced NF-kB signaling, primary screen, cell-based, GFP fluorescence, uHTS; KKLEB NF-kB-GFP reporter, GFP fluorescence overnight; inhibition, % at 5 µM; hit rate 0.86% among 360,000;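 active means at least 50% inhibition at 5 µM, scaled per plate between neutral and stimulator controls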;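 further: PAF is a Pseudomonas aeruginosa culture filtrate used as stimulus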
HIF-2a inh – HIF-2a reporter inhibitors, primary screen, luminescence, 786-0 RCC cells | hit rate 0.72% among 360,000 | AID 624352, 2012 | 786-0 RCC cells HIF-2a reporter, luciferase luminescence, overnight | inhibition, % at 18.8 µM;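 active means inhibition of the luminescence signal of 40% or more relative to plate controls, in a single-dose primary screen at 18.75 µM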
CHOP inhibitor – inhibitors of CHOP promoter induction, primary screen, cell-based, unfolded protein response, luciferase reporter. CHO-K1 CHOP-promoter luciferase, tunicamycin-induced, 15-18 h. hit rate 3.8% among 220,000. AID 2732, 2010. inhibition, % at 10 µM;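 active means compounds that reduced the stress-induced luciferase reporter signal by more than about 70% of percent inhibition, limit read from the data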
CHOP confirm – retest of CHOP induction inhibitors, confirmation, cell-based; inhibition, % at 10 µM; hit rate 45% among 2,100; AID 504437, 2011; shares compounds with CHOP inhibitor; CHO-CHOP promoter luciferase reporter, tunicamycin-induced, luminescence;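 active means mean of three repeat readings of reporter signal inhibition above a set limit, cut at about 70% in these data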
A number is an active result; . = inactive; / = no result given. Most compounds without a hit are left out; they make up all but 4.3% or so of the library.

SMILES	KKLEB tox	MITF TRPM1 inh	Peg3 prom inh	CF NFkB inh	HIF-2a inh	CHOP inhibitor	CHOP confirm
C=CCn1c(O)c(C2=c3ccccc3=NC2=O)sc1=Nc1ccc(O)cc1	.	.	63.5	.	.	104.3	.
Cc1ccc2[nH]c(=O)c(CN(Cc3ccc4c(c3)OCO4)Cc3nnnn3Cc3ccco3)cc2c1	.	.	.	.	.	.	/
Cc1cccc2sc(N(CCCN(C)C)C(=O)c3ccc(S(=O)(=O)N4CCc5ccccc5C4)cc3)nc12	.	.	.	.	.	/	/
O=C1NC[C@@H](Cc2cccc3ccccc23)N(CCc2cc(C(F)(F)F)cc(C(F)(F)F)c2)C1=O	.	.	.	.	.	97	133
CN1CC(c2ccccc2)C2(SC(=S)N(Cc3ccco3)C2=O)C12C(=O)Nc1ccccc12 (stereo not given)	.	.	.	.	.	101.4	83.8
Cc1ccccc1C(=O)N1CCN(c2ccc([N+](=O)[O-])c(NCc3cccnc3)c2)CC1	.	.	.	.	.	.	/
COc1cccc(CN2CCCC(C(=O)Nc3ccc(-c4cscn4)cc3)C2)c1 (stereo not given)	.	.	.	.	.	/	/
COC(=O)c1c(NC(=O)C2CC2)sc(C(=O)Nc2ccccc2)c1C	.	.	.	.	.	.	/
COc1ccc(C(=O)N2CCOC2CNC(=O)C(=O)NCc2ccco2)cc1 (stereo not given)	.	.	.	.	.	.	/
COc1ccc(C)cc1NC(=O)C1CCN(S(=O)(=O)c2ccc3c(c2)C(C)(C)C(=O)N3C)CC1	.	/	.	.	.	/	/
CC[n+]1ccccc1/C=C1\Sc2ccc(C)cc2N1C	.	.	.	.	.	/	/
CC(C)C(=O)N1CCC(CN=Cc2c(O)n(C3CCCCC3)c(=O)n(C3CCCCC3)c2=O)CC1	.	.	.	.	.	104.5	118.3
CCn1cc([N+](=O)[O-])c(C(=O)N2N=C(c3ccc(Cl)c(Cl)c3)CC2c2ccccc2O)n1 (stereo not given)	.	.	.	.	.	100.6	77.9
COc1ccc(-c2nc3ccc(N4CCCC4)cc3c(=O)[nH]2)cc1OC	.	.	.	.	.	103.0	.
CCOC(=O)C1CCCN(C(=S)Nc2cccc(Cl)c2C)C1 (stereo not given)	.	.	.	.	.	.	/
COc1ccc(NC(=O)/C(Cl)=C(/Cl)S(=O)(=O)Cc2ccc(C)cc2)cn1	-70.9	94.2	105.1	86.6	95.9	/	118.1
Cc1ccc(Cn2c(=O)c3c(nc4n3CCCN4Cc3ccccc3)n(C)c2=O)cc1	.	.	.	.	.	104.5	.
CC(C)(C)C(=O)Nc1ccc(-c2nc3ccccc3c(=O)o2)cc1	.	.	.	.	.	105	90
O=C(CSc1nc(C2CC2)nc2c1cnn2-c1ccccc1)Nc1c[nH]c(=O)[nH]c1=O	.	.	.	.	.	96	.
CCOc1cc(N2CCOCC2)c(OCC)cc1NC(=O)c1ccccc1C	.	.	.	.	.	.	/
C=CCN1C(=O)C2(NNc3ccccc3O2)c2ccccc21 (stereo not given)	.	.	.	.	.	.	/
COc1oc(-c2ccc(Cl)cc2)nc1C(F)(F)F	.	.	.	.	.	103	71
Cc1c(C(=O)NCc2ccc3c(c2)OCO3)sc(=O)n1Cc1ccc(-c2ccccc2)cc1	.	/	.	.	.	/	/
COc1ccc(OC)c(S(=O)(=O)NC2CCSc3ccccc32)c1 (stereo not given)	.	.	.	.	.	/	/
COc1ccc(/C=C(/C(=O)c2cccs2)N2C=CC=CC2=C(C#N)C#N)cc1	.	.	94	.	.	105	109
SMILES	KKLEB tox	MITF TRPM1 inh	Peg3 prom inh	CF NFkB inh	HIF-2a inh	CHOP inhibitor	CHOP confirm
Cc1ccc(NC(=O)C2CCN(S(=O)(=O)c3cc([N+](=O)[O-])ccc3Cl)CC2)nc1	.	.	.	.	.	/	/
CCOC(=O)Cc1cc(-c2ccc(O)cc2)nc2ccc3ccccc3c12	.	.	.	.	.	101	96
COc1ccc(-c2[nH]c(-c3ccc(Cl)cc3)nc2SCC(=O)Nc2nccs2)cc1	.	.	.	.	.	98.2	.
Oc1ccc(N=Nc2cccc(C(F)(F)F)c2)cc1C=Nc1ccc(N2CCOCC2)cc1	.	.	.	78.5	.	104.0	73.0
COc1ccc(N2CCN(C(=O)CSc3nnc4n3C(C)(C)Cc3ccccc3-4)CC2)cc1	.	.	.	.	.	.	/
O=C(CN1c2ccccc2Sc2ccccc21)NNC(=O)Nc1ccc(Cl)cc1	.	.	.	.	.	100	.
O=C(Nc1ccccc1)Nc1cc(Cl)cc(Cl)c1	.	.	.	.	.	111.5	.
COc1ccc(Nc2cc(C)nc3ccc(C)cc23)cc1	.	/	.	.	.	/	/
CCN1CCN(c2c(/C=C3\SC(=S)N(Cc4ccco4)C3=O)c(C)c(C#N)c(=O)n2C)CC1	.	.	.	.	.	.	/
O=C(N/N=C/c1ccc(F)cc1)c1c(O)c2ccccc2[nH]c1=O	.	63	.	.	.	101	72
Cc1nc(S(=O)(=O)c2ccc(Cl)cc2)c(N(C)C)o1	.	.	.	.	.	/	/
COc1cc(/C=C(/C#N)C(=O)Nc2ccc(Cl)cc2)ccc1Oc1nc(Cl)ncc1F	.	.	.	.	.	.	/
O=C(Nc1ccccc1)Nc1cc(OCC(F)(F)F)cc(OCC(F)(F)F)c1	-50.7	85.5	.	.	.	106.7	125.5
N#CC1=C(N)OC2=C(CCC/C2=C/c2ccoc2)C1c1ccoc1 (stereo not given)	/	/	/	/	/	.	/
CC1CCc2cc(F)ccc2N1C(=O)c1ccncc1 (stereo not given)	.	.	.	.	.	.	/
O=C1c2ccccc2[C@@H]2C[C@@H](O)[C@H](Nc3cccc4ccccc34)CCN12	.	.	.	.	.	/	/
CCc1ccc(/C=c2\s/c(=C\C(=O)C(C)(C)C)[nH]c2=O)cc1	.	.	.	.	.	106.6	80.1
CC(=O)Nc1ccc(S(=O)(=O)N(C)c2ccccc2)cc1	.	.	.	.	.	.	/
C=CCc1cc(C)ccc1OCC(O)CN1CCN(c2ccccc2)CC1 (stereo not given)	.	.	.	.	.	106	96
O=C(Nc1cccc(F)c1)N(Cc1ccc(Cl)cc1)CC(O)C(F)(F)F (stereo not given)	.	.	.	.	.	109	104
Cc1cc(C)c(OCCNCc2ccccc2)c(C)c1	.	.	.	.	.	/	/

High-throughput results (PubChem)
